These results are taken from the supplement of paper PMC10681739.

One experiment deals with T1, ETS1 (UniProt P14921).
T1 sequence: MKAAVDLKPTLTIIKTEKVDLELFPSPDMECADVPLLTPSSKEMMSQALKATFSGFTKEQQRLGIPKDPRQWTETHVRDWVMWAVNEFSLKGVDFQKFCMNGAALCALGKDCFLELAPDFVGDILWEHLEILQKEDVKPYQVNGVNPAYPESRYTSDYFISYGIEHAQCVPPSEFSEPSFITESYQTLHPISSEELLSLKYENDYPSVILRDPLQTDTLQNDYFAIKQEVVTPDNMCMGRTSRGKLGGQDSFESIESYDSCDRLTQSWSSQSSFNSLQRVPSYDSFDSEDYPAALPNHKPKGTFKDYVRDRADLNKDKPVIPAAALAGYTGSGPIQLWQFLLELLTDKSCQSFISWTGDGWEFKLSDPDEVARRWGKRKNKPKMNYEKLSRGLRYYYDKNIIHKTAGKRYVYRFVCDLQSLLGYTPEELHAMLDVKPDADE
Nature of the experiment: ETS1 binding intensity (PBM fluorescence), ETS1 alone (arbitrary fluorescence units); higher = stronger binding. The settings on record: ETS1 concentration 1 nM; RUNX1 concentration 0 nM.

In experiment [1] the target is RUNX1 (UniProt Q01196). Nature of the experiment: RUNX1 binding intensity (PBM fluorescence), RUNX1 alone (arbitrary fluorescence units); higher = stronger binding. The settings on record: RUNX1 concentration 2 nM; ETS1 concentration 0 nM. As to the method: (§1)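 Cooperative gcPBM on 36-bp genomic probes with neighbouring ETS1 and RUNX1 sites. Recombinant human RUNX1 (2 nM) was incubated alone or with ETS1 (25 nM) and detected with anti-RUNX1 antibody plus Alexa488 secondary. Values are medians over 4 replicate spots; the RUNX1+ETS1 data were normalised to the RUNX1-only data. The probes sit in constant array flanks that are not printed.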

In experiment [2] the target is RUNX1 (UniProt Q01196). Nature of the experiment: RUNX1 binding intensity (PBM fluorescence) in presence of ETS1, normalised to RUNX1-only experiment (arbitrary fluorescence units); higher = stronger binding. The settings on record: RUNX1 concentration 2 nM; ETS1 concentration 25 nM. As to the method: as §1
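Throughout, for RUNX1 binding intensity (PBM fluorescence) in presence of ETS1, normalised to RUNX1-only experiment: Full-length recombinant human ETS1 or RUNX1 bound to double-stranded 36-bp genomic probes on microarrays, detected by protein-specific primary antibody and Alexa488 secondary, spot fluorescence as median of four replicate spots.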
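Throughout, for RUNX1 binding intensity (PBM fluorescence), RUNX1 alone: Full-length recombinant human RUNX1 bound to double-stranded 36-bp genomic probes on a high-density microarray, scored as Alexa488 fluorescence per spot via anti-RUNX1 antibody, median of four replicate spots.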

Sequence of RUNX1 (Q01196 whole entry): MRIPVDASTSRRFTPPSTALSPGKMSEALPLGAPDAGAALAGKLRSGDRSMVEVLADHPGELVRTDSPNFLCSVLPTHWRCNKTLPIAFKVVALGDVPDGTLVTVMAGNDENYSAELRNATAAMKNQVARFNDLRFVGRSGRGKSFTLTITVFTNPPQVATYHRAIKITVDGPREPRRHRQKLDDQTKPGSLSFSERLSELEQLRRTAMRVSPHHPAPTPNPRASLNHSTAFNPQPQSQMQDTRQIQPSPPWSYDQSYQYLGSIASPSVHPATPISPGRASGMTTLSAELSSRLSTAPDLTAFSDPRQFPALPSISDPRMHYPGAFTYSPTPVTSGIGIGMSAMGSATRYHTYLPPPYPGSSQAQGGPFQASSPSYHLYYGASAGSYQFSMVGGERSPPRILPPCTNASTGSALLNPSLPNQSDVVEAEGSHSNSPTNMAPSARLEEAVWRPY

AGGGAACAGGAAATGCAAAAAACCACAAGGGACAAG: in the experiment with ETS1, the ETS1 binding intensity is 2100. The RUNX1 binding intensity in the experiment with RUNX1 [1] stood at 2050; with RUNX1 [2] it was 15800.

GAATGGCGGATGTGGCTGGGGAGAGAAAGCCGCAGA registered an ETS1 binding intensity in the experiment with ETS1 of 914. Also, the RUNX1 binding intensity with RUNX1 [1] was 836; with RUNX1 [2], 2610.

On to GGCGGAAGCTGCCGCTGCCTTGCGCCCCCACACACG, for which, in the experiment with ETS1, the ETS1 binding intensity amounted to 640. Further, the RUNX1 binding intensity with RUNX1 [1] is 818; with RUNX1 [2] it was 1040.

As to TTTTATCCTTCCTTTTTTGTTCTTTGTGGTGGAGGT, the ETS1 binding intensity in the experiment with ETS1 was 465. Moreover, the RUNX1 binding intensity was found to be 1840 with RUNX1 [1] and 2040 with RUNX1 [2].

In turn, TGGCGGGAGAACTTCCCCCTGTGCGGTCGCGACGTG returned an ETS1 binding intensity with ETS1 of 444. The figures for the RUNX1 binding intensity in the experiment with RUNX1 [1] and with RUNX1 [2] were 738 and 943, respectively.

With TGCGAGGTTGCCAGGAAACCGCGAAGCCGAGGTCCC, the ETS1 binding intensity in the experiment with ETS1 was 808. For the same sequence, the RUNX1 binding intensity came out at 1120 with RUNX1 [1] and 1530 with RUNX1 [2].

ATAGTCTCTTCCTGTGTTGCAAACCACAGGTCCACC showed an ETS1 binding intensity in the experiment with ETS1 of 743. The RUNX1 binding intensity with RUNX1 [1] was determined as 1050; with RUNX1 [2] it was 2300.

On to AAAGCATTTCCTGCCTTGACTTAACCACAAGACAGG, for which, in the experiment with ETS1, the ETS1 binding intensity came out at 1880. In addition, the RUNX1 binding intensity with RUNX1 [1] was determined as 1460; with RUNX1 [2], 4320.

As to GCAGTTTCAAGAGGATGTGGTCTCTTTCACTGCCTG, the ETS1 binding intensity in the experiment with ETS1 stood at 1160. The RUNX1 binding intensity in the experiment with RUNX1 [1] amounted to 724; with RUNX1 [2], 1080.

Regarding CTGAAACAGGAAGCTGAGGGTGCGGTTGGGGGAGGA, in the experiment with ETS1, the ETS1 binding intensity came to 2210. Moreover, the results for the RUNX1 binding intensity in the experiment with RUNX1 [1] and with RUNX1 [2] were 811 and 1520, respectively.

Regarding TTGAATATGAAAGGAAGTGGTTAGGTGATGTGTTCT, the ETS1 binding intensity in the experiment with ETS1 is 2370. The RUNX1 binding intensity in the experiment with RUNX1 [1] stood at 826; in the experiment with RUNX1 [2] it was 1350.

In the case of GACACAAGCCTCACAGGATGTGGTCAAAGAAGGTTG, the ETS1 binding intensity with ETS1 was 3830. Also, the RUNX1 binding intensity is 762 in the experiment with RUNX1 [1] and 3910 with RUNX1 [2].

CTAAGCAGAGGCCGGAAGCGGTGGTTTTTAGCGGCT had an ETS1 binding intensity with ETS1 of 10200. In addition, the RUNX1 binding intensity is 677 with RUNX1 [1] and 2090 with RUNX1 [2].

AACAGACAGGATGTGGCCTCTGCCAAAACCACCATC showed an ETS1 binding intensity with ETS1 of 3250. Also, the RUNX1 binding intensity with RUNX1 [1] worked out at 869; in the experiment with RUNX1 [2], 2310.

GAATGACAGAAGCGGAAACCACATGAAAAAGGTGTT came in with an ETS1 binding intensity with ETS1 of 2010. Also, the results for the RUNX1 binding intensity in the experiment with RUNX1 [1] and with RUNX1 [2] were 913 and 1360, respectively.

The sequence GCCGGCGGCCGGAAGTCTATCCCGCAGAAGCGCAGC showed an ETS1 binding intensity with ETS1 of 9360. Moreover, the RUNX1 binding intensity stood at 736 in the experiment with RUNX1 [1] and 1900 with RUNX1 [2].

Regarding TCTGTCGTCCCACTTCCTGCTGCGGTTTCCACCTCG, the ETS1 binding intensity in the experiment with ETS1 was determined as 3340. The RUNX1 binding intensity in the experiment with RUNX1 [1] was 8620; with RUNX1 [2], 21300.

Take CAGCCTTGCCGGAAGGCAGAGTTTGTGGTCAGACCG: the ETS1 binding intensity in the experiment with ETS1 is 1090. Moreover, the values for the RUNX1 binding intensity in the experiment with RUNX1 [1] and in the experiment with RUNX1 [2] were 1330 and 2500, respectively.

In the experiment with ETS1, CAAGGTTCCTCCGCTTCCTGCCCGCAGGCCGAACCT came in with an ETS1 binding intensity of 956. Moreover, the RUNX1 binding intensity was found to be 840 in the experiment with RUNX1 [1] and 1830 with RUNX1 [2].

Consider GCGGAGGGAAGCGGAAATACTTGCGGTGGGGGCGAC, for which the ETS1 binding intensity with ETS1 was found to be 3700. Besides, the values for the RUNX1 binding intensity with RUNX1 [1] and with RUNX1 [2] were 898 and 2210, respectively.

With GCCACACTGGCGGAAATGGTGGTTACTGTTCGAGCC, the ETS1 binding intensity in the experiment with ETS1 was determined as 3510. Moreover, the RUNX1 binding intensity with RUNX1 [1] was determined as 711; with RUNX1 [2] it was 1560.

For the sequence GCGATCGGAGCGGAAGTGGAGCTACCGCCACCGCCG, the ETS1 binding intensity with ETS1 is 7540. Also, the RUNX1 binding intensity turned out to be 819 with RUNX1 [1] and 1290 with RUNX1 [2].
